Drawing on PubChem BioAssay AID687001 (Broad Institute, 2013), this text covers outcome for 3 compounds.

Molecules are shown by their SMILES. Potency and affinity values are given separately. Calls of active or inactive are those of the source.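 The calls were made as follows: active = signal-lowering compounds whose fitted half-maximal concentration is at or below twice the top tested dose in every run; inconclusive = runs disagree, flat 30 to 70% inhibition, or poor curve fit; inactive = the rest.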

The target of the assay is Protein S100-A4 (Homo sapiens) (UniProt P26447). In words: S100A4-myosin IIA binding inhibitor potency, dose response, biochemical, fluorescence polarization, cherry-picked hits (AID 687001). Particulars: FP, S100A4/TAMRA-myosin IIA peptide binding; series mostly up to 11 µM. Background: Fluorescence polarisation rises when a labelled molecule tumbles more slowly, as on binding a larger partner.
Chain of Protein S100-A4 (Homo sapiens) (P26447 whole entry, looked up): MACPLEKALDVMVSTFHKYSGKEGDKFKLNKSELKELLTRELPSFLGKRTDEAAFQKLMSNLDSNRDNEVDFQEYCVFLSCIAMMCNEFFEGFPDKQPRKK
As to `CCOC(=O)[C@@H]1[C@H]2COc3cc(OC)ccc3[C@@H]2N2C(=O)N(c3cccc(C)c3)C(=O)[C@]12C`, the outcome was inactive.

Turning to `CCn1cc(CNC(=O)C2CCC(=O)N(CCc3cccc(F)c3)C2)cn1` (stereo not drawn), the compound was called inactive.

Take `Nc1cc(-c2ccncc2)c[nH]c1=O`: the compound was called inactive.
